Results on nine compounds are retold here after PubChem BioAssay (Tox21).

Assay [1] can be described thus: qHTS assay to identify small molecule agonists of the TGF-beta/Smad signaling pathway - cell viability counter screen (AID 1346829). Also: top concentration of the series differs between compounds; nearly all actives have a fitted effect of over 45% in size. In outline:
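Tox21 qHTS format: SBE-bla HEK 293T cells treated with DMSO-dissolved compounds for 5 hr; CellTiter-Glo luminescence after 30 min at room temperature.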
For orientation: In qHTS, concentration-response curves come from the screen itself.

Assay [2] is described as follows: qHTS assay to identify small molecule agonists of the TGF-beta/Smad signaling pathway (AID 1346859; active = well fitted activation curve with a large enough effect in the signal ratio in the repeat runs, not every such curve was filed as active; the % refers to the signal ratio; also: series mostly up to about 77 µM). In outline:
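Stable Smad binding element-beta-lactamase HEK 293T cells; 5 hr compound exposure at 37 C under 5% CO2; 2 hr room-temperature substrate step; fluorescence excited at 405 nm, collected at 460 nm and 530 nm.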

Assay [3] addresses Thyrotropin-releasing hormone receptor (Homo sapiens) (UniProt P34981). Description: qHTS assay to identify small molecule antagonists of the thyrotropin-releasing hormone receptor (TRHR) signaling pathway (AID 1346877; active = well fitted inhibition curve with a large enough effect in the repeat runs, not every such curve was filed as active; also: series mostly up to about 51 µM). In outline:
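Overnight-plated (18 h, 37 °C) HEK293 cells expressing TRHR were dye-loaded 2 h, treated with compound, then stimulated with TRH at 1 nM final. Fluorescence intensity was captured every second for 3 min.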

Assay [4] has the same target. Put plainly: qHTS assay to identify small molecule agonists of the thyrotropin-releasing hormone receptor (TRHR) signaling pathway (AID 1346891; calls by dose curve;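 also: HEK293 cells expressing TRHR with calcium dye readout; series mostly up to about 58 µM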). The method in brief: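 In 1536-format, 1500 TRHR-Hek293 cells per well grew 18 h, took up calcium dye for 2 h at 37 °C, received compound, and were read kinetically; 15-point titrations, triplicates.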
Assay [5] is described as follows: Human pregnane X receptor (PXR) small molecule agonists, qHTS cell viability counter screen (AID 1346977). Also: nearly all actives have a fitted effect of over 50% in size. The method in brief: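 Readout is CellTiter-Fluor fluorescence from PXR-Luc HepG2 cells. Plated cells rested 5hr, then were treated with compounds for 24hr at 37C and 5% CO2, with reagent present during the last hour.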
The nature of assay [6]: Caspase-3/7 induction in HepG2 cells by small molecules, qHTS assay (AID 1346978). Also: nearly all actives have a fitted effect of over 15% in size. The method in brief: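 Caspase-3/7 induction was measured by Caspase-Glo 3/7 luminescence (30 min, room temperature) after a 17 hr compound exposure of wild-type HepG2 cells seeded at 2,000 per well and pre-incubated 5 hr.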
The nature of assay [7]: Caspase-3/7 induction in CHO-K1 cells by small molecules, qHTS cell viability counter screen (AID 1346979). Also: nearly all actives have a fitted effect of over 35% in size. The method in brief:
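To flag cytotoxic compounds, treated CHO-K1 wild-type cells were given CellTiter-Fluor at 16hr and read fluorescently after 1hr at 37C; the caspase-3/7 luminescence was measured in these same wells.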

A short description of assay [8]: Caspase-3/7 induction in CHO-K1 cells by small molecules, qHTS assay (AID 1346980). Also: nearly all actives have a fitted effect of over 15% in size. In outline: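 Luminescent Caspase-Glo 3/7 read (30min, room temperature) quantified apoptosis induction. Cells were wild-type CHO-K1, treated with compound for 17hr at 37 C and 5% CO2.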
Assay [9] in a line: Caspase-3/7 induction in HepG2 cells by small molecules, qHTS cell viability counter screen (AID 1346981). Also: series mostly up to about 92 µM; nearly all actives have a fitted effect of over 30% in size. The method in brief: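 Treatment of HepG2 cells with DMSO-delivered compounds ran 16 hr at 37 C following a 5-hr pre-incubation of 2,000 cells/well. CellTiter-Fluor fluorescence, read after 1 hr, served as the viability measure in a qHTS format.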
In assay [10] the target is Nuclear receptor subfamily 1 group I member 2 (Homo sapiens) (UniProt O75469). Description: Human pregnane X receptor (PXR) small molecule agonists, qHTS assay (AID 1346982). Also: nearly all actives have a fitted effect of over 35% in size. In outline:
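Stable HepG2 line reporting PXR-mediated CYP3A4 expression via luciferase. Treatment: 24 hr with compounds in DMSO at 37 C. Detection: ONE-Glo luminescence.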

The target in assay [11] is Cytochrome P450 2D6 (Homo sapiens) (UniProt P10635). Description: Cytochrome P450 Family 2 Subfamily D Member 6 (CYP2D6) small molecule antagonists: luciferase reporter qHTS assay (AID 1671196). Also: nearly all actives have a fitted effect of over 50% in size. Also: potency is read from the fitted curve at half-maximal effect. The method in brief:
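Chemicals tested for interference with CYP2D6 activity; proluciferin substrate, NADPH regeneration, 1 h at room temperature, luminescent detection.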
In general terms: A reporter such as luciferase makes a cellular process visible.

In assay [12] the target is Cytochrome P450 2C19 (Homo sapiens) (UniProt P33261). Put plainly: Cytochrome P450 Family 2 Subfamily C Member 19 (CYP2C19) small molecule antagonists: luciferase reporter qHTS assay (AID 1671197). Also: nearly all actives have a fitted effect of over 65% in size. Also: potency is read from the fitted curve at half-maximal effect. In outline:
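Relative luminescence units recorded 20 min after the detection reagent stopped a 1 h, 37C CYP2C19 reaction on proluciferin substrate, which was started by NADPH regeneration following 10 min room-temperature compound preincubation; ketoconazole positive control.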

The target of assay [13] is Cytochrome P450 2C9 (Homo sapiens) (UniProt P11712). Put plainly: Cytochrome P450 Family 2 Subfamily C Member 9 (CYP2C9) small molecule antagonists: luciferase reporter qHTS assay (AID 1671198). Also: series mostly up to about 120 µM; nearly all actives have a fitted effect of over 50% in size. The method in brief: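 Enzyme-substrate mix preincubated with compound 10 min at room temperature; reaction started with NADPH regeneration solution, 1 h 37C. Luminescent luciferin product read after 20 min detection reagent.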
Cytochrome P450 2C9 (Homo sapiens), sequence (P11712 whole entry, looked up): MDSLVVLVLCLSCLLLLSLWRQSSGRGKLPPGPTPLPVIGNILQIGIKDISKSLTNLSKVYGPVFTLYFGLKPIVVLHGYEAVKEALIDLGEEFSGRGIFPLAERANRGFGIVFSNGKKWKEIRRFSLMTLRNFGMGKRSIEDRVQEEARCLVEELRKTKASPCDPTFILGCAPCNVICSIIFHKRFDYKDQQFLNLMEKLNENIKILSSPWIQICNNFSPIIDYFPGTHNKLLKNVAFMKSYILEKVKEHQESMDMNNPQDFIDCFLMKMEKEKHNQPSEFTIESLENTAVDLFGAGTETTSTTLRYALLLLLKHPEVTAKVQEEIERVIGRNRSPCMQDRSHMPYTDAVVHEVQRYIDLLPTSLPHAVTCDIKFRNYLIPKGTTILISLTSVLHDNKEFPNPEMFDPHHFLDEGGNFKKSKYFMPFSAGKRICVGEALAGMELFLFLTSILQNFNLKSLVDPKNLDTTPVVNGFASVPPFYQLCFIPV

Assay [14] deals with Cytochrome P450 1A2 (Homo sapiens) (UniProt P05177). Put plainly: Cytochrome P450 Family 1 Subfamily A Member 2 (CYP1A2) small molecule antagonists: luciferase reporter qHTS assay (AID 1671199). Also: nearly all actives have a fitted effect of over 50% in size. Also: potency is read from the fitted curve at half-maximal effect. In outline: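 Read-out is luminescence from luciferin detection reagent (20 min) proportional to CYP1A2 activity; compounds in DMSO preincubated 10 min with enzyme and proluciferin substrate, then NADPH regeneration solution, 1 h, room temperature.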
Cytochrome P450 1A2 (Homo sapiens), sequence (P05177 whole entry, looked up): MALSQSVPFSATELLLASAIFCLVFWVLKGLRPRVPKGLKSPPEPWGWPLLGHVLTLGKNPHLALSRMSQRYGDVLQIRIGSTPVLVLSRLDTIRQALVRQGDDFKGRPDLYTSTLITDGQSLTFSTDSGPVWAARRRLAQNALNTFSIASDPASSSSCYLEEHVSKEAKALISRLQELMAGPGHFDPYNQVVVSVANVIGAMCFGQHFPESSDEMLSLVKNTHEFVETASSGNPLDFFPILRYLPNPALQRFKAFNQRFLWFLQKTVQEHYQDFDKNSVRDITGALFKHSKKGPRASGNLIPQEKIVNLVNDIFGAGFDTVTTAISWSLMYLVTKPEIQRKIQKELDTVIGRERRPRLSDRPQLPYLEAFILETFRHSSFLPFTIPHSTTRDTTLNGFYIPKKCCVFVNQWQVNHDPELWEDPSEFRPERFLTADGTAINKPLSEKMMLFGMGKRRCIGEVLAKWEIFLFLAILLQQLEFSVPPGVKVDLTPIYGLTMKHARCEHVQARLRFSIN

The target in assay [15] is Voltage-gated inwardly rectifying potassium channel KCNH2 (Homo sapiens) (UniProt Q12809). Put plainly: Human Ether-a-go-go-Related Gene (hERG) channel small molecule antagonists: fluorescence cell-based qHTS assay (AID 1671200). In outline:
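Measured: Tl+ flux via fluorescence (480/540 nm) in hERG-expressing U2OS cells after 1 h dye loading at room temperature.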
(In general: hERG is a cardiac potassium channel; its block is linked to QT prolongation.)

Assay [16] has as its target Cytochrome P450 3A4 (Homo sapiens) (UniProt P08684). Description: Cytochrome P450 Family 3 Subfamily A Member 4 (CYP3A4) small molecule antagonists: luciferase reporter qHTS assay (AID 1671201). Also: nearly all actives have a fitted effect of over 50% in size. Also: potency is read from the fitted curve at half-maximal effect. In outline:
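Setup: enzyme-substrate mix, compound pin transfer, 10 min RT. Reaction: NADPH regeneration solution, 1 h RT. Readout: detection reagent stops turnover, luminescence measured after 20 min, expressed in relative luminescence units.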

Assay [17] has as its target Nuclear receptor subfamily 1 group I member 2 (Rattus norvegicus) (UniProt Q9R1A7). Description: Rat pregnane X receptor (rPXR) activation by small molecules, qHTS assay (AID 1346983). Also: nearly all actives have a fitted effect of over 20% in size. Particulars: rPXR luciferase reporter cells, One-Glo luminescence, 24 h; max activation: hits give high values. In outline:
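Luminescent readout (One-Glo luciferase, 30 min room temperature) followed 24 hr compound treatment at 37 C of rPXR cells plated 2,000 per well and preincubated 5hr; qHTS format with compounds delivered in DMSO.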

Assay [18] deals with Nuclear receptor subfamily 1 group I member 2 (Homo sapiens) (UniProt O75469). Put plainly: CYP3A4 induction through human pregnane X receptor (PXR) by small molecules, qHTS assay (AID 1346984). Also: nearly all actives have a fitted effect of over 40% in size. In outline:
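After 24 h at 37C with compound, DPX-2 cells (HepG2, co-transfected PXR response element and CYP3A4 promoter-luciferase) got 3uM final P450-Glo Luciferin-IPA for 3 h; One-Glo luminescence followed.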

For assay [19] the target is unchanged. Put plainly: Human pregnane X receptor (PXR) activation by small molecules, qHTS assay (AID 1346985). Also: nearly all actives have a fitted effect of over 40% in size. In outline:
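DPX-2 cells (HepG2 co-transfected with a PXR response element and a CYP3A4-promoter luciferase construct) were seeded at 2,000 per well, rested 5 hr at 37C, then exposed to DMSO-dissolved compounds for 24 hr. Activation was read as luciferase luminescence.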

Values without a mark were called inactive. Results filed as inconclusive are left out. Active and inactive are the calls of the source. Unless noted, calls follow the shape of the dose curve; as a rule, active = well fitted curve in the direction sought with a large enough effect in the repeat runs; inconclusive = weak or mixed curves; inactive = no such curve, though single readings can be large; an effect the other way counts as inactive or inconclusive.
% is scaled to controls: 0 for no effect and ±100 for the full control effect.

Cytochrome P450 2C19 (Homo sapiens), sequence (P33261 whole entry, looked up): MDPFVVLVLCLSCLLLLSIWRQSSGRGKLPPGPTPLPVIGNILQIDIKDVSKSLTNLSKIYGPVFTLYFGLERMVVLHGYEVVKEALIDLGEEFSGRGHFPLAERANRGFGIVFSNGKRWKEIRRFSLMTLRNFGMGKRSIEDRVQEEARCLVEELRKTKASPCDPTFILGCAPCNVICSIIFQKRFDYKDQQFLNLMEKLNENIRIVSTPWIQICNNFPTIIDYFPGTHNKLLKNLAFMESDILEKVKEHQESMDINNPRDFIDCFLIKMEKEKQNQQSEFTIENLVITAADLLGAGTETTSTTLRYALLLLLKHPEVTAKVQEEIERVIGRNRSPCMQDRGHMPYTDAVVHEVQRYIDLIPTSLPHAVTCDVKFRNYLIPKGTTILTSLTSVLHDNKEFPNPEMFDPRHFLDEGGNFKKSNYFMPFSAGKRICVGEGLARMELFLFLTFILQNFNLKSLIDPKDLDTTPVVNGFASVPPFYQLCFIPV
Thyrotropin-releasing hormone receptor (Homo sapiens), sequence (P34981 whole entry, looked up): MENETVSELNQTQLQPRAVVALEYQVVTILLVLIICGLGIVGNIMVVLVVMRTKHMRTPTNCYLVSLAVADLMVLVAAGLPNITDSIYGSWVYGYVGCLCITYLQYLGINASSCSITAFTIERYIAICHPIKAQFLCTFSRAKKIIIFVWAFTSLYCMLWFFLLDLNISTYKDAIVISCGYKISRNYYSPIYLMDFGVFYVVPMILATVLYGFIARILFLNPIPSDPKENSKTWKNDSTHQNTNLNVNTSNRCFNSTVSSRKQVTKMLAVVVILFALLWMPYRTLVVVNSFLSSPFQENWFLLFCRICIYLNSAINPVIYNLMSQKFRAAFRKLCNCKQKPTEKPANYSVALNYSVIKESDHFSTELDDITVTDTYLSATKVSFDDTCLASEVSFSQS
Cytochrome P450 3A4 (Homo sapiens), sequence (P08684 whole entry, looked up): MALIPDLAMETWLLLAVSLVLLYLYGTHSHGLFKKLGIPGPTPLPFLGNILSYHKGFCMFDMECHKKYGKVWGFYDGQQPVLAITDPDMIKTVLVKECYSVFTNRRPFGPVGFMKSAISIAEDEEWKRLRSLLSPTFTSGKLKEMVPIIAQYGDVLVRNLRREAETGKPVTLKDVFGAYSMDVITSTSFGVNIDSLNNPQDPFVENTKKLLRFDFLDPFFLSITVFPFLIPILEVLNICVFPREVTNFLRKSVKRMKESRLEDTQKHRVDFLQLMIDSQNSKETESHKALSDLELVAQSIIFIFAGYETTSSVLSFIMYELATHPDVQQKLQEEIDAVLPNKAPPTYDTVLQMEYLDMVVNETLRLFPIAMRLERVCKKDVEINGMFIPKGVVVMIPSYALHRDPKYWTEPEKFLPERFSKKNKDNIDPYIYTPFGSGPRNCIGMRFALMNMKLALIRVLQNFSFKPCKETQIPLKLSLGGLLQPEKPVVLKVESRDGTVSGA
Nuclear receptor subfamily 1 group I member 2 (Homo sapiens), sequence (O75469 whole entry, looked up): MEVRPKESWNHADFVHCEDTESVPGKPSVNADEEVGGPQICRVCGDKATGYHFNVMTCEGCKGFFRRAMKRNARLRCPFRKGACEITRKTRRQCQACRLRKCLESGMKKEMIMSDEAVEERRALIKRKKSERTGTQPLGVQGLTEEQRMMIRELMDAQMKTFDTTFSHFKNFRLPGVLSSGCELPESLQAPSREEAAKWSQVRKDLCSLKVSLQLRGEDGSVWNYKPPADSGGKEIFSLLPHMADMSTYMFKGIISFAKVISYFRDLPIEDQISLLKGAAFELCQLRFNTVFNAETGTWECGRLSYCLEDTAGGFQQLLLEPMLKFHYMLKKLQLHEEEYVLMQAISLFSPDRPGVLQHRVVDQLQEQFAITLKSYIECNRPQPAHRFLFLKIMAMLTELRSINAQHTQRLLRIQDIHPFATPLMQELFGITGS
Cytochrome P450 2D6 (Homo sapiens), sequence (P10635 whole entry, looked up): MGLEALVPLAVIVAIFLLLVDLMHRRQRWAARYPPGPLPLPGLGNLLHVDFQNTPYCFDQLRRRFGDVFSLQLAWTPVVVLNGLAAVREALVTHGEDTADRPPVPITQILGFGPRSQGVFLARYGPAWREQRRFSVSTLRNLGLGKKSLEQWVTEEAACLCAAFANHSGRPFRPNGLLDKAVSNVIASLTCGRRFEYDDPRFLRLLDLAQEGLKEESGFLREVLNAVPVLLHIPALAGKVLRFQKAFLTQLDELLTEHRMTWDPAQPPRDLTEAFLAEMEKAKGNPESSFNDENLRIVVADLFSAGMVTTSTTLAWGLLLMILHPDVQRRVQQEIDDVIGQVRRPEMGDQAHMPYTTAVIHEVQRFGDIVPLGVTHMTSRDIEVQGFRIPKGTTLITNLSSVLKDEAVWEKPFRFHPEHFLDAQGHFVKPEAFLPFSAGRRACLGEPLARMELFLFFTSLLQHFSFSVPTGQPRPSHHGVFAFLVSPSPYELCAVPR
Voltage-gated inwardly rectifying potassium channel KCNH2 (Homo sapiens), sequence (Q12809 whole entry, looked up): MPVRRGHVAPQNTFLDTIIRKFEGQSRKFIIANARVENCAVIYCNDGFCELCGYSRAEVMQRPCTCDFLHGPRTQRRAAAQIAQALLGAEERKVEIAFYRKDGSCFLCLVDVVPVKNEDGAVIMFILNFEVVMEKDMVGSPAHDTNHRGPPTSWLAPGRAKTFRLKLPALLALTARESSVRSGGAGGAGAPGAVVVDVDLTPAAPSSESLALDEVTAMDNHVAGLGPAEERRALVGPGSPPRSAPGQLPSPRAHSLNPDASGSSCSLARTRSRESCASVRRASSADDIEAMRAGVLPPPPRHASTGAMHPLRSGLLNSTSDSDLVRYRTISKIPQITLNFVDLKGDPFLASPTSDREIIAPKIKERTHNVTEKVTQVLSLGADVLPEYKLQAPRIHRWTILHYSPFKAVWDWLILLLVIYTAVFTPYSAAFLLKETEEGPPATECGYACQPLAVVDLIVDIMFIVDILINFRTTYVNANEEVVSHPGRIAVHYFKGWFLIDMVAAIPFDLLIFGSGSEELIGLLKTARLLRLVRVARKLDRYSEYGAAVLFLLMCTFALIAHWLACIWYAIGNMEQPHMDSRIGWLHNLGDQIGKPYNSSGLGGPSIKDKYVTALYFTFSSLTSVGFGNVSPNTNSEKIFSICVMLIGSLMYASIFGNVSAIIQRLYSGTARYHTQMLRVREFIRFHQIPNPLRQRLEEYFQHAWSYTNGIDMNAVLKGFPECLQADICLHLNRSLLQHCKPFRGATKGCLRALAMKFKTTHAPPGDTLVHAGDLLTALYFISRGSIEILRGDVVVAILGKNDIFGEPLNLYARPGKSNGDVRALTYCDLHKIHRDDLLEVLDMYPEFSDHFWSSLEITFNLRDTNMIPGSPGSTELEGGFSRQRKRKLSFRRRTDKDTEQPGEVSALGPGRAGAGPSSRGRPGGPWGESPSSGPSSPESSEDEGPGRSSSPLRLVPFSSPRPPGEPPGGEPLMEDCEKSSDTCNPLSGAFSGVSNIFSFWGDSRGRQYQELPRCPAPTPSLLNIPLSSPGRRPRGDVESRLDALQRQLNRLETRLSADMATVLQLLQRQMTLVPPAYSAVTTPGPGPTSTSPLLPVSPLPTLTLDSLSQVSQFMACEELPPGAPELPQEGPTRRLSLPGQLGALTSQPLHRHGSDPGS
Nuclear receptor subfamily 1 group I member 2 (Rattus norvegicus), sequence (Q9R1A7 whole entry, looked up): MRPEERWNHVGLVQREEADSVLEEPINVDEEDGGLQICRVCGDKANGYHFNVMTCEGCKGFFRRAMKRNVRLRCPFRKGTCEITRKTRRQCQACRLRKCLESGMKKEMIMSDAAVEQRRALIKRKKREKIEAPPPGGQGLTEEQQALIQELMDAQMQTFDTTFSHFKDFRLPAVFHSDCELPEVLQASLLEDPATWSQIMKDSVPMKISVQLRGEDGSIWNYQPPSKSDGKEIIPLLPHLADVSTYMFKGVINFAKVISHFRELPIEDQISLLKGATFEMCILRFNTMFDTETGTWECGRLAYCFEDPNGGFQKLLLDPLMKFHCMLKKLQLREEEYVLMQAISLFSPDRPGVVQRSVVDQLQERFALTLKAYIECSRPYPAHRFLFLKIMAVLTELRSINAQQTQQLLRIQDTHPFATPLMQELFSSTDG

Take `CN(C)CCOCCN(C)CCO`: the compound was classed as inactive in [1], in [2], in [3], in assay [4], in [6] and in assay [8]. The Potency result in assay [5], in [7], in assay [9], in assay [10], in assay [12] and in assay [13] was “inactive” each time. Moreover, the Potency entry in [14], in [15] and in assay [16] was “inactive” in each case. In addition, the Potency in assay [11] is 20 µM (active).

In the case of `O=[Si]=O`, the result in assay [1], in assay [2], in [3], in assay [4], in assay [6] and in assay [8] was inactive. In addition, the Potency entry in assay [5], in assay [7], in [9], in [10], in assay [11] and in assay [12] was “inactive” each time. In addition, the Potency result in assay [13], in [14], in [15] and in assay [16] was “inactive” each time.

In the case of `CC(=O)Nc1ncc([N+](=O)[O-])s1`, the call in [1], in assay [2], in assay [3], in [4], in assay [6] and in assay [8] was inactive. The compound was classed as inactive in assay [18]. The Potency entry in [5], in [7], in assay [9], in assay [10], in assay [19] and in [11] was “inactive” each time. Also, the Potency entry in assay [12], in [15] and in assay [16] was “inactive” each time. The max activation in [17] was -3.65%. Also, the Potency in assay [14] was 15.5 µM (active).

For the compound `CCC(O)C(C)(C)C` (stereo not drawn), the compound was classed as inactive in assay [1], in assay [2], in [3], in assay [4], in assay [6] and in [8]. Also, the Potency result in [5], in [7], in [9], in assay [10], in assay [11] and in assay [12] was “inactive” in each case. In addition, the Potency result in assay [13], in assay [15] and in assay [16] was “inactive” throughout.

As to `CCCCOC(=O)C(=O)OCCCC`, the compound was called inactive in [1], in assay [2], in [3], in [4], in assay [6] and in assay [8]. Besides, the Potency entry in [5], in [7], in [10], in [11], in assay [12] and in [13] was “inactive” in each case. Also, the Potency result in assay [14], in assay [15] and in [16] was “inactive” throughout.

In the case of `COc1ccc(NS(=O)(=O)c2ccc(N)cc2)nn1`, the call in assay [1], in assay [2], in assay [3], in assay [4], in assay [6] and in assay [8] was inactive. The Potency result in assay [5], in assay [7], in assay [9] and in [15] was “inactive” in each case.

Regarding `COc1cccc2sc(N)nc12`, the outcome in assay [1], in [2], in assay [3], in assay [4], in [6] and in [8] was inactive. Also, the Potency entry in assay [5], in assay [7], in assay [9], in assay [13] and in [15] was “inactive” each time. The Potency in [11] was 11.3 µM (active); in [12] it was 56.7 µM (active); in [14] it was 22.6 µM (active); in [16], 10.1 µM (active).

`CC(C)=CC(C)(C)C`: the compound was classed as inactive in [1], in [2], in assay [3], in [4], in [6] and in assay [8]. The Potency entry in assay [5], in assay [7], in assay [10], in [11], in [12] and in [13] was “inactive” each time. The Potency entry in assay [15] and in assay [16] was “inactive” in each case.

Consider `CCCCCCCCCCCCCC(=O)OC`, for which the compound was classed as inactive in [1], in [2], in assay [3], in assay [4], in assay [6] and in assay [8]. For the same compound, the Potency result in [5], in assay [7], in [10], in assay [11], in [12] and in assay [13] was “inactive” in each case. In addition, the Potency entry in assay [14] and in [15] was “inactive” each time.
